# About 83,000 compounds went through this panel and 20% of them were active in at least one assay; those are over-represented in the sample as a whole.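 Note: values are percent growth. 100 is the growth of untreated cells, values between 100 and 0 indicate rising inhibition; between -100 and 0 indicates cell death.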 A number with no mark means an inactive call. Activity calls are given as the source filed them. How the source made its calls: active means growth percent below 10; inactive means the rest.
# Experiments:
# Test in all cases: NCI-60 one-dose screen, 48 h (100 = growth as untreated, 0 = no growth, -100 = all killed)
# Settings in all cases: 10 µM unless noted
# SR leukemia = test system: SR leukemia
# RPMI-8226 leukemia = test system: RPMI-8226 leukemia
# OVCAR-8 ovarian = test system: OVCAR-8 ovarian
# OVCAR-5 ovarian = test system: OVCAR-5 ovarian
# OVCAR-4 ovarian = test system: OVCAR-4 ovarian
# SK-OV-3 ovarian = test system: SK-OV-3 ovarian
# HS 578T breast = test system: HS 578T breast
# NCI/ADR-RES ovarian = test system: NCI/ADR-RES ovarian
# IGROV1 ovarian = test system: IGROV1 ovarian
# OVCAR-3 ovarian = test system: OVCAR-3 ovarian
SMILES,growth (SR leukemia),growth (RPMI-8226 leukemia),growth (OVCAR-8 ovarian),growth (OVCAR-5 ovarian),growth (OVCAR-4 ovarian),growth (SK-OV-3 ovarian),growth (HS 578T breast),growth (NCI/ADR-RES ovarian),growth (IGROV1 ovarian),growth (OVCAR-3 ovarian)
N#C/C(=C\c1ccc(-c2ccc(Cl)cc2)o1)C(=O)Nc1ncc(Cc2ccc(Br)cc2)s1,16.8%,64.1%,6.49% (active),42.4%,-26.7% (active),70.3%,-2.91% (active),8.56% (active),–,–
CC(=O)OCCCCN1C=C/C(=C\C(=O)n2ccc3ccccc32)c2ccccc21,88.7%,98.3%,102%,102%,–,97.6%,102%,109%,83.3%,100%
CSc1ccc(/C(=N/N=C(N)N)c2ccc(Cl)cc2)cc1,-15.7% (active),6.98% (active),-18.4% (active),11.4%,57%,24.7%,4% (active),-3.46% (active),–,–
O=C(CCCCCCNC(=O)C(O)(O)C(F)(F)F)Nc1ncc(-c2ccccc2)s1,10.9%,14.6%,-2.23% (active),-0.912% (active),–,-23.8% (active),0.452% (active),2.08% (active),-23.5% (active),-43% (active)
O=C(Nc1ccc(N=Cc2c(O)[nH]c3ccccc23)cc1)Nc1ccc(S(=O)(=O)Nc2ncccn2)cc1,96.4%,107%,102%,130%,101%,114%,103%,106%,–,117%
COc1ccc(-c2cc(-c3ccc(N(C)C)cc3)n3c(n2)nc2ccccc23)cc1,50.8%,23.1%,39.8%,95.5%,56.7%,55.5%,82.4%,59.5%,–,–
CC(C)(C)c1cc(NC(=O)Nc2ccc(-c3cn4c5c(sc4n3)CCc3cn(CCCN4CCCCC4)cc3-5)cc2)no1,-14% (active),-19.5% (active),-52% (active),-32.4% (active),–,97%,38.4%,-43% (active),-78.5% (active),–
CCCCCN1C(=O)/C(=c2\sc3n(c2=O)C2C(NN=3)N(CC)C(=O)N2CC)c2cccc(C)c21 (stereo not drawn),13.6%,39.1%,73.3%,72.4%,–,89.3%,34.3%,30.7%,44.8%,32.9%
CCC(=C(c1ccc(OCCN(C)C)cc1)c1ccc(OCCN(C)C)cc1)c1ccc(Cl)cc1,-43% (active),-43.8% (active),-21.5% (active),-48.7% (active),-20.1% (active),95.5%,-36.1% (active),-25.7% (active),–,-34.8% (active)
C/C(=C(/C)C1CC1CCNC1CCC(NC(=O)OC(C)(C)C)CC1)c1ccccc1 (stereo not drawn),-25.5% (active),2.74% (active),81.6%,84.4%,78.5%,88.8%,84.1%,75.7%,–,–
CCOC(=O)c1c(N)c(C#N)cn1Cc1ccc(Cl)cc1Cl,26.2%,83%,94.4%,85.5%,79.3%,101%,73.4%,61.5%,–,–
Nn1c(=O)n(-c2cccc(C(F)(F)F)c2)c(=O)c2cc(-c3ccc(F)cc3F)ccc21,6.24% (active),-19.1% (active),9.99% (active),47.2%,28.8%,-8.64% (active),0.556% (active),2.58% (active),–,–
Cc1ccccc1NC(=O)Nc1nc2ccc([N+](=O)[O-])cc2s1,6.41% (active),5.55% (active),9.56% (active),16.9%,3.62% (active),-19.4% (active),24.1%,6.24% (active),–,10.1%
CCN(CC)c1ccc(/C=N/NC(=O)c2ccc(NS(C)(=O)=O)cc2)c(O)c1,10.6%,15.8%,12%,46%,31.3%,34.2%,55.7%,36.9%,–,–
CC(C)[C@H]1c2[nH]c3ccccc3c2C[C@H]2C(=O)N(CCCCCCC(=O)NO)CC(=O)N12,33.6%,58.6%,60.8%,81.5%,99.9%,95%,74.2%,95.3%,–,–
O=S1SC(c2ccccc2)=NN1c1cc(F)cc(F)c1 (stereo not drawn),19.3%,11.5%,35.5%,93.8%,49.3%,24.8%,61.9%,53.4%,–,–
CCOP(=O)(OCC)OC[C@]12CCC(C)(C)CC1C1=CC[C@@H]3[C@@]4(C)CCCNC(C)(C)[C@@H]4CC[C@@]3(C)[C@]1(C)CC2 (stereo partly drawn),-24.1% (active),-1.77% (active),90.2%,102%,80.9%,112%,88.7%,73.7%,–,97.1%
Cc1ccc(C(=O)CSc2nc3ccccc3c(=O)n2C)cc1,81.5%,63.8%,94.4%,105%,–,87.4%,94.6%,90%,71.1%,94.2%
O=C(Nc1ccc(N2CCOCC2)cc1)Nc1ccc2c(ccn2C(=O)c2cccc(F)c2)c1,71.8%,58.5%,58.3%,99.3%,–,111%,21.7%,74.2%,81%,82.7%
Cc1[nH]c(C(=O)Nc2ccccc2OCc2cccc(C(=O)NC3CCNC3)c2)c(Cl)c1Cl (stereo not drawn),-0.792% (active),-10% (active),-37% (active),45.3%,–,107%,87.6%,67.1%,31.2%,-26.7% (active)
O=C(COc1ccc(/C=C2\C(=O)Nc3ccc(F)cc32)cc1)Nc1ccccc1,86.1%,103%,98.7%,95.8%,100%,96.9%,105%,101%,–,–
COC(=O)N1CCN(CCNCc2ccc(NC(=O)c3ccc(C)c(C#Cc4cnc5cccnn45)c3)cc2C(F)(F)F)CC1,-7.7% (active),-6.11% (active),31.6%,46.2%,–,83.1%,-2.16% (active),6.71% (active),11.3%,64.8%
CN1CCN(c2ccc(Nc3nc(NCCCNS(=O)(=O)c4ccccc4)c4sccc4n3)cc2)CC1,2.4% (active),14.6%,65.8%,78.3%,–,122%,80.3%,86.4%,79.7%,74.3%
O=C(CSc1nc2ccccc2c(=O)n1-c1ccccc1)N/N=C/c1ccc(Oc2ccc(Cl)cc2)cc1,70.3%,73.3%,59.2%,81.5%,73.7%,83.2%,58.9%,52.7%,–,111%
COc1ccc(/C=N/N=C(/c2ccccc2)c2ccc3nc(-c4ccc(Cl)cc4)[nH]c3c2)cc1,71.2%,48.6%,80.4%,81.5%,75%,93.2%,97.4%,85%,–,–
C=CCSC1=NC2C(N(CC)C(=O)N2CC)N1/N=C/C=C/c1ccccc1OC (stereo not drawn),16.9%,53.7%,83.5%,105%,–,99.8%,82.4%,53.3%,69%,54.6%
CN1CCN(Cc2ccc(NC(=O)c3cncc(C#Cc4cnc5ccc(OCC6COC6)nn45)c3)cc2C(F)(F)F)CC1,-22.7% (active),-24.4% (active),-54.5% (active),-75.1% (active),–,-22.6% (active),-37.3% (active),-34.4% (active),-39% (active),–
CC(C)NC(=O)c1cc(-c2ccc(NC(=O)Nc3ccc(F)c(C(F)(F)F)c3)cc2)nc2cccnc12,81.6%,89.8%,79.5%,113%,–,105%,87.6%,98.2%,110%,109%
CCOC(=O)C1=C(C)NC(C)=C(C(=O)OC(C)C)C1c1cccc(C#N)c1 (stereo not drawn),90.9%,108%,103%,99.1%,104%,132%,98%,95%,–,105%

# Reference: PubChem BioAssay (NCI)
